PubChem BioAssay AID1159580 (chemical genetic matrix, 2015)
“And” between values parts separate entries of the source, which are not always exact repeats. Identical values can stand only once. Screen size: about 5,500 compounds; about 2,000 (36%) were called active. Roughly 18% stayed inconclusive and do not appear here. Rule as the data show it: active = normalized growth mostly below about 0.91 (no sharp cut-off); inconclusive = no clear call, values can overlap the other calls; inactive = mostly above about 0.92. The list shows a part of the results.

Assay: chemical genetic growth profiling, strain panel (AID 1159580);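 also: tested at 20 µM; growth read once vehicle control cultures reached saturation at 30 °C; 1 = growth at the plate median or of vehicle wells; lower values mean less growth of the strain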
Settings: S. cerevisiae deletion strains, growth OD

Measured: normalized growth

CC(C)CCCC(C)C1CCC2C3=CC[C@H]4C[C@@H](O)CC[C@]4(C)C3CC[C@@]21C (some centres not stated)
inactive: locus YAL021C, strain ccr4, stronger effect = lower value 0.965 | locus YAL026C, strain drs2, stronger effect = lower value 0.965 | locus YAL030W, strain snc1, stronger effect = lower value 0.985 | locus YBL061C, strain skt5, stronger effect = lower value 0.991 | locus YBR009C, strain hhf1, stronger effect = lower value 1.02 | locus YBR021W, strain FUR4, stronger effect = lower value 1.02 | locus YBR023C, strain chs3, stronger effect = lower value 0.961 | locus YBR171W, strain sec66, stronger effect = lower value 0.968 | locus YBR229C, strain ROT2, stronger effect = lower value 1.02 | locus YBR231C, strain swc5, stronger effect = lower value 0.967 | locus YBR279W, strain paf1, stronger effect = lower value 0.991 | locus YCL011C, strain gbp2, stronger effect = lower value 0.974 | locus YCL016C, strain dcc1, stronger effect = lower value 0.979 | locus YCL029C, strain bik1, stronger effect = lower value 0.994 | locus YCL061C, strain MRC1, stronger effect = lower value 0.986 | locus YCL069W, strain vba3, stronger effect = lower value 0.989 | locus YCR088W, strain abp1, stronger effect = lower value 0.983 | locus YDL005C, strain med2, stronger effect = lower value 0.997 | locus YDL035C, strain GPR1, stronger effect = lower value 0.996 | locus YDL040C, strain nat1, stronger effect = lower value 0.965 | locus YDL074C, strain BRE1, stronger effect = lower value 0.965 | locus YDL101C, strain DUN1, stronger effect = lower value 1.02 | locus YDL185W, strain tfp1, stronger effect = lower value 1 | locus YDL192W, strain arf1, stronger effect = lower value 0.981 | locus YDR001C, strain nth1, stronger effect = lower value 0.985 | locus YDR069C, strain doa4, stronger effect = lower value 0.98 | locus YDR101C, strain arx1, stronger effect = lower value 0.988 | locus YDR150W, strain NUM1, stronger effect = lower value 1.04 | locus YDR159W, strain sac3, stronger effect = lower value 1.01 | locus YDR162C, strain NBP2, stronger effect = lower value 0.958 | locus YDR195W, strain ref2 1.03 | locus YDR297W, strain sur2, stronger effect = lower value 0.975 | locus YDR318W, strain mcm21, stronger effect = lower value 1.01 | locus YDR334W, strain swr1, stronger effect = lower value 0.948 | locus YDR335W, strain msn5, stronger effect = lower value 0.967 | locus YDR388W, stronger effect = lower value 0.994 | locus YDR392W, strain spt3, stronger effect = lower value 0.863 | locus YDR502C, strain sam2, stronger effect = lower value 0.977 | locus YEL003W, strain gim4, stronger effect = lower value 0.976 | locus YEL037C, strain rad23, stronger effect = lower value 0.975 | locus YEL061C, strain CIN8 (second series), stronger effect = lower value 0.978 | locus YEL061C, strain CIN8, stronger effect = lower value 1.01 | locus YER015W, strain faa2, stronger effect = lower value 0.985 | locus YER016W, strain bim1, stronger effect = lower value 0.998 | locus YER110C, stronger effect = lower value 0.985 | locus YER111C, strain swi4, stronger effect = lower value 0.977 | locus YER155C, strain BEM2 (second series), stronger effect = lower value 0.973 | locus YER155C, strain BEM2, stronger effect = lower value 1.01 | locus YER167W, strain BCK2, stronger effect = lower value 1.06 | locus YFR010W, strain ubp6, stronger effect = lower value 0.983 | locus YGL078C, strain dbp3, stronger effect = lower value 0.982 | locus YGL086W, strain mad1, stronger effect = lower value 0.996 | locus YGL167C, strain pmr1, stronger effect = lower value 0.98 | locus YGL173C, strain kem1, stronger effect = lower value 0.968 | locus YGL227W, strain vid30, stronger effect = lower value 0.991 | locus YGL240W, strain doc1, stronger effect = lower value 0.984 | locus YGL248W, strain PDE1, stronger effect = lower value 1.03 | locus YGR135W, strain pre9, stronger effect = lower value 0.982 | locus YGR252W, strain gcn5, stronger effect = lower value 0.944 | locus YHR013C, strain ard1, stronger effect = lower value 0.957 | locus YHR027C, strain rpn1, stronger effect = lower value 0.973 | locus YHR030C, strain SLT2, stronger effect = lower value 1.01 and 0.993 | locus YHR079C, strain IRE1 (second series), stronger effect = lower value 1 | locus YHR079C, strain IRE1, stronger effect = lower value 1.02 | locus YHR094C, strain hxt1, stronger effect = lower value 0.988 | locus YHR129C, strain ARP1, stronger effect = lower value 1.01 | locus YHR142W, strain chs7, stronger effect = lower value 0.886 | locus YHR200W, strain rpn10, stronger effect = lower value 1.01 | locus YIL066C, strain RNR3, stronger effect = lower value 1.03 | locus YIL073C, strain SPO22, stronger effect = lower value 1.05 | locus YIL125W, strain kgd1, stronger effect = lower value 0.999 | locus YIR030C, strain dcg1, stronger effect = lower value 0.994 | locus YJL092W, strain hpr5, stronger effect = lower value 0.976 | locus YJL095W, strain BCK1 (second series), stronger effect = lower value 0.991 | locus YJL095W, strain BCK1, stronger effect = lower value 0.946 and 1 | locus YJL115W, strain asf1, stronger effect = lower value 0.966 | locus YJL129C, strain trk1, stronger effect = lower value 0.905 | locus YJL134W, strain LCB3, stronger effect = lower value 0.989 | locus YJL154C, strain vps35, stronger effect = lower value 0.995 | locus YJL164C, strain tpk1, stronger effect = lower value 0.956 | locus YJL166W, strain qcr8, stronger effect = lower value 0.971 | locus YJL168C, strain set2, stronger effect = lower value 0.995 | locus YJL187C, strain SWE1 (second series), stronger effect = lower value 0.994 | locus YJL187C, strain SWE1, stronger effect = lower value 0.985 | locus YJR043C, strain POL32, stronger effect = lower value 1.05
active: locus YDR137W, strain rgp1, stronger effect = lower value 0.823 | locus YGL253W, strain hxk2, stronger effect = lower value 0.909
